# Only some compounds are listed: those with a hit (about 2.4% of all), similar ones and a draw of the others.
# HSP90 inh: blocks HSP90-mediated luciferase refolding in reticulocyte lysate | Rabbit reticulocyte lysate, luciferase refolding luminescence, 3 h | inhibition, % at 5.6 µM | hit rate 0.91% among 290,000 | AID 1789;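 active = inhibition above the screen-wide mean plus 3 SD, computed separately per campaign, cut at about 16% in these data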;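 also: 0% = DMSO wells and 100% = 60 µM geldanamycin wells; inhibitors lower the luminescence because luciferase stays unfolded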
# PPC-1+TRAIL kill: PPC-1 cancer cell killing with TRAIL present | cell killing (% activity), % at 4 µM or 5 µM | PPC-1 cells + TRAIL, ATPLite viability luminescence | hit rate 0.41% among 220,000;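 active = cell killing above 50% in the first pass at 4 µM, then a duplicate retest at 5 µM averaging 50% or more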;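 also: plate controls were cells with TRAIL plus DMSO for no effect and medium-only wells lacking cells for full effect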
# STAT1 inh: reduces IFN-gamma driven STAT1 reporter signal. NIH 3T3 STAT1-luciferase reporter, luminescence. inhibition, % at 5.5 µM. hit rate 0.35% among 200,000. AID 920;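 active = inhibition above a set limit, the mean inhibition across all tested compounds plus 3 SD, cut at about 34% in these data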;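 also: 0% = IFN-gamma with DMSO and 100% = IFN-gamma with 300 µM nifuroxazide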
# C8 TRAIL sens: caspase-8 TRAIL sensitization; NB7+C8 cells + TRAIL, ATPlite viability luminescence; inhibition (viability loss, TRAIL sensitization), % at 10 µM; hit rate 1% among 360,000;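 active = compounds causing at least 50% loss of cell viability in the single-dose screen, relative to plate controls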
# STAT3 blocker: inhibitors of IL-6 induced STAT3 signaling; inhibition, % at 5.5 µM; hit rate 0.89% among 190,000; U3A cells, IL-6 STAT3-luciferase reporter, luminescence; host cell line lacks STAT1;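 active = inhibition above the mean inhibition across all screened compounds plus 3 SD, cut at about 44% in these data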;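 also: 0% = DMSO only wells and 100% = 100 µM nifuroxazide control wells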
# HSF1 inhib: HSF1 inhibition. NIH3T3-HGL HSE-luciferase, MG132-induced, luminescence 8 h; stronger effect = lower value. activity change, negative = inhibition, % at 7.5 µM (by protocol). hit rate 0.77% among 300,000. AID 2098;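 active = more than half of replicate wells show activity change below -50%, luminescence cut by over half; inconclusive = some wells, but at most half, below -50%; inactive = no replicate well below -50%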;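 also: luciferase reports HSF-1 transcriptional activity via heat shock element; 0% = median of DMSO wells and -100% = zero luminescence signal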
# HSP90 inh confirm: HSP90 inhibition, confirmation assay. rabbit reticulocyte lysate, luciferase refolding luminescence, 3 h. inhibition, % at 5.9 µM. hit rate 64% among 2,300. shares compounds with HSP90 inh; in the data active = inhibition above about 18%;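 also: 0% = vehicle wells and 100% = reference inhibitor wells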
# luciferase ctr: blocks native firefly luciferase in HSP90 counter-screen. hit rate 48% among 2,300. purified native firefly luciferase, luminescence. shares compounds with HSP90 inh. inhibition, % at 5.9 µM;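 active = inhibition above the mean inhibition of all tested sample wells plus 3 SD, cut at about 10% in these data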;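 also: 0% = DMSO with luciferase and 100% = wells lacking luciferase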
# Target sequence (P08659 whole entry, looked up): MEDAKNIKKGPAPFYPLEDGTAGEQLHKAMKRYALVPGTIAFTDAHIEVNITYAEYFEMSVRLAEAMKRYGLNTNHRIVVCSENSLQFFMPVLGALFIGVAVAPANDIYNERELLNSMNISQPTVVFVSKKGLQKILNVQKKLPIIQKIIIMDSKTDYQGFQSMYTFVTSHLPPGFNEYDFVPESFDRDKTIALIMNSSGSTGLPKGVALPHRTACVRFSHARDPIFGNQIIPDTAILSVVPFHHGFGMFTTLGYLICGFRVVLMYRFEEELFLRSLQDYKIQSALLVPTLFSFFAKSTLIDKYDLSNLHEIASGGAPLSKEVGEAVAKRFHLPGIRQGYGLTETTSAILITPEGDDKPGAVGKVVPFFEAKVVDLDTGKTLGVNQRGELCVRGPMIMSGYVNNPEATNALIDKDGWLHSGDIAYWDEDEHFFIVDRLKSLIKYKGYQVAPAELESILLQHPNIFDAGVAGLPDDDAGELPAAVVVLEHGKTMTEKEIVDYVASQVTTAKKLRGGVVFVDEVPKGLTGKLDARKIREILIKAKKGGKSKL
# An asterisk follows results filed as active; ? = inconclusive; . = no result given.
SMILES,HSP90 inh,PPC-1+TRAIL kill,STAT1 inh,C8 TRAIL sens,STAT3 blocker,HSF1 inhib,HSP90 inh confirm,luciferase ctr
COc1ccccc1C#Cc1ccc2c(=O)c3ccccc3n(C)c2c1,24*,.,.,14,.,1,6,-11
Nc1nnc(-c2ccco2)s1,6,11,8,-26,3,-1,.,.
COC1=CC(=O)C(O)=C(CCCCCCC/C=C/CCCCCCCC2=C(O)C(=O)C=C(OC)C2=O)C1=O,.,.,.,-4,.,0,.,.
COc1ccc(CNC(=O)c2nc(S(=O)(=O)Cc3ccccc3)ncc2Cl)cc1,-1,.,.,31,.,227,.,.
CC(c1ccco1)N(C(=O)COc1ccc(Cl)cc1)c1ccccn1 (stereo not given),20*,21,-2,15,4,.,0,-10
COc1cc(/C=N/NS(=O)(=O)c2ccc3ccccc3c2)ccc1OCc1ccc(C(=O)O)cc1,51*,4,.,10,.,-74*,-6,-13
O=C(O)c1ccc(-c2ccccc2Cl)o1,28*,.,3,-10,2,-1,30*,-20
CCc1ccc(OCc2ccc(C(=O)OC)o2)cc1,56*,.,.,6,.,28,75*,-14
CCN(CC)CCN(C(=O)c1ccc(Br)s1)c1nc2cc3c(cc2s1)OCCO3,51*,7,-12,-13,14,-7,-3,-17
Cc1nn(-c2ccccc2)c2sc(-c3n[nH]c(=S)o3)cc12,19*,-8,-12,-29,-3,-2,-14,-12
C[n+]1ccccc1/C=C1\Sc2ccccc2N1CCO,18*,.,.,-1,.,-3,0,-2
CCOC(=O)N1CCN(C(=O)CN(c2ccc(Oc3ccccc3)cc2)S(C)(=O)=O)CC1,-2,-11,4,7,12,3,.,.
CCOc1ccc(NC(=O)c2ccc(NC(=O)c3ccc(NC(N)=O)cc3)cc2)cc1,.,.,.,-10,.,.,.,.
O=C(Nc1ccc(Br)cc1)c1ccc2ncsc2c1,43*,.,.,1,.,-1,45*,28*
O=C(COC(=O)/C=C/c1ccccc1)NCc1ccco1,.,.,.,7,.,.,.,.
CCCCOCCCNC(=O)C[C@@H]1C[C@@]2(C(=O)OC)CCCCC=C2N(CCc2ccc(OC)c(OC)c2)C1=O,.,.,.,9,.,.,.,.
Cc1[nH]c(-c2ccc3c(c2)OCO3)nc1C(=O)O,-1,24,2,-3,12,-1,.,.
C=CCOc1ccccc1CNc1ccc2c(c1)OCCO2,67*,39,43*,59*,70*,?,73*,69*
CCCc1ccc(OCc2ccc(C(=O)O)o2)c(OC)c1,81*,15,-30,-2,9,4,82*,41*
CC1Cc2ccccc2N1CC(=O)NC(=O)NC(C)(C)C (stereo not given),-1,-14,6,1,10,-17,.,.
Cc1ccc(/C=N/NC(=O)c2n[nH]c3c2CCCC3)cc1,-1,4,.,17,.,-12,.,.
COc1cccc(CCC(=O)N2CCC(n3nccc3NC(=O)CC(C)C)CC2)c1,-3,.,.,-7,.,3,.,.
COC1=CC(=O)OC(c2cccc([N+](=O)[O-])c2)C1 (stereo not given),.,.,.,-3,.,.,.,.
CCn1c(O)c(N=NC(=O)CNC(=O)c2ccco2)c2ccccc21,2,24,6,-13,-4,.,.,.
C[C@@H]1CN([C@H](C)CO)S(=O)(=O)c2ccc(Br)cc2O[C@H]1CN(C)C(=O)C1CC1,.,.,.,-11,.,.,.,.
SMILES,HSP90 inh,PPC-1+TRAIL kill,STAT1 inh,C8 TRAIL sens,STAT3 blocker,HSF1 inhib,HSP90 inh confirm,luciferase ctr
CCc1nnc(N/N=C/c2c(C)[nH]c3ccccc23)n1N,75*,5,-16,-9,5,.,-1,-3
O=C(O)c1cc(-c2cccnc2)nc2ccc(Br)cc12,0,0,-8,0,-1,.,.,.
Cc1cc(C(=O)COC(=O)c2ccc(O)cc2)c(C)n1-c1ccccc1F,50*,9,-30,7,13,-63*,58*,49*
Cc1ccc(C(=O)Nc2ccsc2C(=O)O)cc1,18*,.,.,30,.,30,13,-1
Cc1ccc(S(=O)(=O)N2[C@@H](CO)CO[C@H]2CC(=O)c2ccccc2)cc1,.,.,.,2,.,.,.,.
CCOC(=O)C1CC(=NO)c2ccc(OC)c(OC)c2C1 (stereo not given),.,.,.,-6,.,.,.,.
CN(C)c1ccc(/C=C(\C#N)c2ccccn2)cc1,66*,14,54*,94*,99*,39,84*,78*
O=C(NC(NC(=S)Nc1ccc(Cl)c(Cl)c1)C(Cl)(Cl)Cl)c1ccco1 (stereo not given),4,19,12,2,4,0,.,.
CCC(=O)Nc1ccc(Cl)c(NC(=O)c2c(OC)cccc2OC)c1,1,28,-4,2,5,0,.,.
COc1cc(CC(=O)N2c3ccccc3N=C(c3ccccc3)C2C(=O)NCc2ccccc2)cc(OC)c1 (stereo not given),.,.,.,8,.,.,.,.
FC(F)(F)c1cc(C(F)(F)F)c2ccc(N3CCN(c4ccc(Cl)cc4)CC3)nc2n1,-1,15,2,3,14,-1,.,.
O=C(c1cc(-c2ccc3c(c2)OCO3)on1)N1CCCCC1,36*,.,.,57*,.,2,58*,55*
O=C(O)c1ccc(COc2ccc3c(c2)CCC3)cc1,49*,7,.,-1,.,-12,63*,17*
COc1ccccc1OCC(=O)Nc1ccc(S(=O)(=O)N2CCCCCC2)cc1,1,-1,5,-4,19,0,.,.
O=C(c1cc(-c2ccc(Cl)c(Cl)c2)on1)N1CCCCCC1,-2,.,.,6,.,25,.,.
Cc1ccc(NC(=O)C2(N(CC(C)C)C(=O)Cn3nnnc3N)CCCCC2)cc1,2,-9,9,-19,5,4,.,.
COc1ccc(C(C)C)cc1-c1cccc2nncn12,.,.,.,2,.,.,.,.
Cc1ccc(C(=O)NCC(=O)OCC(=O)NC(C)C2CC3CCC2C3)cc1 (stereo not given),.,.,.,0,.,.,.,.
COc1ccc(N/C=C/C(=O)c2ccccc2)cc1,54*,.,.,71*,.,-6,88*,81*
CCCC(=O)N1CCC1(C)C(=O)NS(=O)(=O)c1cccs1 (stereo not given),.,.,.,-3,.,.,.,.
CCC(=O)N1CCC(C)(C(=O)NCc2cccc(OC)c2)C1 (stereo not given),.,.,.,-3,.,.,.,.
C[n+]1c(/C=C/c2ccc3c(c2)OCO3)ccc2ccccc21,32*,.,-18,-1,14,-72*,54*,55*
Cc1ccc(C#N)c(SCc2nnc(-c3ccc(Cl)cc3)o2)n1,24*,64*,-25,82*,34,-84*,75*,75*
COc1cc(/C=N/Nc2ccc(Cl)c(C(=O)O)c2)ccc1OC(=O)c1ccc(F)cc1,60*,.,.,-10,.,-5,73*,-17
Cc1nnc(SCC(=O)Nc2cccc(S(=O)(=O)N3CCCC3)c2)n1C1CC1,.,.,.,-6,.,.,.,.
Cc1ccc(S(=O)(=O)NC2CCCCCCC2)cc1,-4,.,.,-10,.,5,.,.
CCOC(=O)c1c(NC(=O)C(NCCN(C)C)c2ccccc2)sc2c1CCCC2 (stereo not given),23*,.,.,29,.,3,6,-3
COc1ccc(C(=O)Nc2ccc3c(c2)OCO3)cc1S(=O)(=O)N1CCOCC1,.,.,.,-25,.,.,.,.
